Among all 2,300 compounds or so, about 790 (34%) were called active. The list shows a part of the results. Results with a measured potency or affinity are listed apart. Unmarked numbers belong to inactive results. No rule for the calls is given here.

The nature of the assay: THP-1 cell cytotoxicity, dose response, cytotoxicity control for non-replicating M. tuberculosis project (AID 489025). To be noted: THP-1 cell viability; series mostly up to 40 µM; viability: at the top concentration.
By viability is commonly meant a read-out of living cells in per cent, often relative to untreated cells. For the molecule `Nc1ccc2c(c1)oc1ccccc12`, the “viability” value is 101%.

For `COc1ccc(N2CCN(CC(=O)NC(=O)NC(C)(C)C)CC2)cc1`, the “viability” value is 96.5%.

Regarding `Cc1cc(C)n(C(=O)c2ccc([N+](=O)[O-])cc2[N+](=O)[O-])n1`, the “viability” value was 96%.

`O=C(c1ccc([N+](=O)[O-])cc1[N+](=O)[O-])N1CCc2ccccc21`: the “viability” value was 103%.

As for `CCC1(O)CC(c2ccccc2)=NN1C(=O)c1ccccc1F` (stereo not given), the “viability” value was 102%.

Regarding `CCOC(=O)C(C)(C)n1nnc(-c2ccc([N+](=O)[O-])cc2)n1`, the “viability” value is 116%.

With `CCOC(=O)C1CCN(C(=O)COc2cc(C)c(Br)c(C)c2)CC1`, the “viability” value is 110%.

As to `O=C(COc1ccccc1)Nc1ccc(Cl)cn1`, the “viability” value is 83.5%.

Consider `FC(F)c1nnc2ccc(Cl)nn12`, for which the “viability” value is 72.5%.

On to `O=Cc1coc2ccc3ccccc3c2c1=O`, for which the “viability” value is 81.1%.

Regarding `COC(=O)COc1cccc(NC(=O)c2cccc(C)c2)c1`, the “viability” value is 77.6%.

On to `COc1ccc(-c2noc(CCC(=O)Nc3cccc(C)c3)n2)cc1`, for which the “viability” value was 113%.

For the molecule `CCOC(=O)COc1ccc(C(=O)c2ccccc2)c(O)c1`, the “viability” value was 109%.

For the molecule `CC(C)c1cc(C(=O)N/N=C/C=C/c2ccccc2)n[nH]1`, the “viability” value was 75.9%.

With `COc1ccc(S(=O)(=O)NCc2ccc3c(c2)cc(C)n3C)cc1`, the “viability” value was 95.4%.

Regarding `Cc1nnc(N/N=C/c2cccc(OCc3ccc(Cl)c(Cl)c3)c2)n1N`, the “viability” value was 79.3%.

Regarding `O=C(OCc1nc2ccccc2s1)c1ccc(Br)o1`, the “viability” value is 115%.

On to `CCOC(=O)CCCNC(=O)COC(=O)c1cc(Br)c(Br)s1`, for which the “viability” value is 105%.

For the molecule `O=C(N/N=C/C(Br)=C/c1ccccc1)c1cnccn1`, the “viability” value is 95.2%.

With `CCOc1ccc(-c2ccc(C=O)o2)c([N+](=O)[O-])c1`, the “viability” value was 70.5%.

Regarding `C/C(CC(=O)Nc1ccc(N(C)C)cc1)=N\NC(=O)c1ccncc1`, the “viability” value is 107%.

With `Cc1ccc(C)c(NC(=O)c2cc([N+](=O)[O-])cc([N+](=O)[O-])c2)c1`, the “viability” value was 107%.

In the case of `Cc1cc(Cl)ccc1OC(C)C(=O)Nc1ccc([N+](=O)[O-])cn1` (stereo not given), the “viability” value was 79.7%.

As for `O=C1CC(=O)CC(c2ccccc2)C1`, the “viability” value was 106%.

With `O=C1CC(N2CCC(c3nc4ccccc4o3)CC2)C(=O)N1` (stereo not given), the “viability” value was 99.5%.

On to `O=[N+]([O-])c1ccc(CN2CCN(c3ccccc3)CC2)o1`, for which the “viability” value was 126%.

With `O=[N+]([O-])c1ccc(N2CCN(Cc3ccc([N+](=O)[O-])o3)CC2)cc1`, the “viability” value was 89.6%.

Turning to `O=C(c1cccs1)N1CCN(c2ccc(Cl)cc2)CC1`, the “viability” value was 85%.

For `O=C(NNC(=O)c1cccs1)c1ccc(Br)o1`, the “viability” value is 95.2%.

Turning to `O=[N+]([O-])c1ccc(CN2CCN(c3ccc(F)cc3)CC2)o1`, the “viability” value is 106%.

Turning to `COc1cccc(OCC(=O)NNC(=O)c2cccs2)c1`, the “viability” value is 102%.

`CCOC(=O)NC(=O)COC(=O)CCCSc1nc2ccccc2s1`: the “viability” value is 119%.

Consider `O=C(Cc1ccc(F)cc1)Nc1ccc(Cl)cn1`, for which the “viability” value was 92.7%.

As to `Cc1ccc2nc(C)c3c(c2c1)SCC3`, the “viability” value was 91.6%.

With `COc1ccc(OCC(=O)Nc2ccc(N3CCN(C(=O)c4ccco4)CC3)cc2)cc1`, the “viability” value is 103%.

Consider `Nc1scc(-c2ccncc2)c1Cl`, for which the “viability” value was 101%.

Take `CCOC(=O)COc1ccc2c(c1)C(=O)CC(C)(c1cccnc1)O2` (stereo not given): the “viability” value was 105%.

Take `COc1cc(/C=N/Nc2cccc3cccnc23)cc(OC)c1O`: the “viability” value is 104%.

Turning to `C/C(O)=C\c1nc2ccccc2oc1=O`, the “viability” value is 70.5%.

With `Oc1cc(NCc2cccnc2)ccc1-c1nc2ccccc2o1`, the “viability” value is 72.7%.

As to `CCc1nnc(N/N=C/c2ccc(N3CCC(C)CC3)c([N+](=O)[O-])c2)n1N`, the “viability” value was 85.3%.

For the molecule `COc1cc(/C=N/N(C)C)ccc1OC(=O)c1cccs1`, the “viability” value is 95%.

In the case of `O=C(COc1ccc2c(c1)CCC2)Nc1ccccn1`, the “viability” value was 99.8%.

With `Cc1cccc2c(CC(=O)O)noc12`, the “viability” value was 101%.

As to `COc1cc(OC)cc(-c2nc3ccccc3c(=O)o2)c1`, the “viability” value was 102%.

Turning to `COc1ccc(/C=C/c2nc3ccccc3c(=O)o2)cc1`, the “viability” value is 80.8%.

Consider `O=C(C/C=N\OCc1ccc([N+](=O)[O-])cc1)Nc1ccc(Cl)cc1`, for which the “viability” value was 101%.

As to `O=C(COC(=O)CC1CCCC1)Nc1ccc(OC(F)F)cc1`, the “viability” value is 130%.

As for `COCCCNC(=O)COC(=O)c1ccc(-c2nc3ccccc3s2)s1`, the “viability” value is 93.4%.

As to `CCc1ccc(C(=O)COC(=O)c2ccc(Cl)nc2)cc1`, the “viability” value is 95.8%.

On to `CC(C)Cn1c(N)c(C(=O)COC(=O)c2ccc([N+](=O)[O-])o2)c(=O)n(C)c1=O`, for which the “viability” value was 94.1%.

For the molecule `Oc1oc(-c2ccco2)nc1C=Nc1cccc(Cl)c1`, the “viability” value was 99.7%.

Turning to `CCCCCn1nnc2c(=O)oc3ccccc3c21`, the “viability” value is 97.3%.

For `CCOc1ccc(OCC(=O)OCc2cc(=O)n3cc(Br)ccc3n2)cc1`, the “viability” value is 97.9%.

Turning to `CCOC(=O)c1nc2sc3c(c2c(=O)[nH]1)CCC(C)C3` (stereo not given), the “viability” value is 87.8%.

In the case of `Nc1nonc1C(=O)NCCN=Cc1cc(Cc2ccccc2)cc(Br)c1O`, the “viability” value was 96.6%.

Regarding `COc1cccc(COC(=O)CCNC(=O)c2ccc(Cl)cc2)c1OC`, the “viability” value was 112%.

For `COc1ccccc1C(c1nnnn1Cc1ccccc1)N1CCC(C(N)=O)CC1` (stereo not given), the “viability” value is 104%.

For the molecule `CCCCNC(=O)N1CCc2ccccc2C1`, the “viability” value is 120%.

Turning to `C/C(=N\NC(=O)c1ccc([N+](=O)[O-])c(C)c1)c1ccccc1Cl`, the “viability” value was 88.1%.

With `COc1ccc(N=N/C(=C\O)C(=O)c2ccco2)cc1`, the “viability” value was 106%.

In the case of `Cc1[nH]c2ccccc2c1C(=O)C(C)OC(=O)c1ccc([N+](=O)[O-])o1` (stereo not given), the “viability” value is 81.2%.

`O=C(OCCCOC(=O)c1ccc([N+](=O)[O-])o1)c1ccc([N+](=O)[O-])o1`: the “viability” value was 99.9%.

For `CCOC(=O)c1cc(-c2c(Cl)cccc2Cl)no1`, the “viability” value is 94.5%.

Consider `Cc1ccc(C(=O)O/N=C(\N)c2cccc([N+](=O)[O-])c2)cc1`, for which the “viability” value was 98.6%.

Take `N=c1oc2ccccc2cc1C(=O)NC1CCCCCC1`: the “viability” value is 108%.

Regarding `O=C(Nc1nccs1)c1cc2cc(Cl)ccc2oc1=O`, the “viability” value is 87.5%.

With `O=C(COC(=O)c1cccc(C(F)(F)F)c1)NCc1ccccc1`, the “viability” value is 117%.

Take `CCOC(=O)c1cn(Cc2cccc(Cl)c2)nn1`: the “viability” value is 106%.

With `CSc1ccccc1NC(=O)c1cc(C(C)C)on1`, the “viability” value was 101%.

On to `CCCCNS(=O)(=O)c1ccc(OCC(=O)OC)cc1`, for which the “viability” value is 89.7%.

For the molecule `O=c1oc(/C=C/c2ccc([N+](=O)[O-])s2)nc2ccccc12`, the “viability” value was 83.4%.

Regarding `C=C(C)C1Cc2cc3ccc(=O)oc3cc2O1` (stereo not given), the “viability” value is 85.2%.

As to `C/C(=N\NC(=O)c1nn(C)cc1Cl)c1ccncc1`, the “viability” value is 107%.

`CCOc1ccc(-c2cc(CCCC(=O)NCCC(C)C)no2)cc1`: the “viability” value is 103%.

As for `O=c1c(=Nc2ccccc2O)c(=O)c2ccccc12`, the “viability” value is 105%.

`O=C(O)c1[nH]c(=O)[nH]c(=O)c1F`: the “viability” value is 80.6%.

Take `CCOC(=O)CN1NC2(CCC(C)CC2)NC1=S` (stereo not given): the “viability” value is 86.5%.

With `CCc1cc(C(c2ccncc2)N2CCN(C)CC2)c(NC(=O)c2ccccc2)s1` (stereo not given), the “viability” value was 106%.

`CCc1ccc(NC(=O)C(=O)NNC(=O)c2cccc(OC)c2)cc1`: the “viability” value was 77.2%.

Take `Cc1ccc(C(=O)Oc2cccc(-n3cnnn3)c2)cc1`: the “viability” value was 87.2%.

Consider `COC(=O)COc1ccc(-c2ccc(F)cc2)cc1C=O`, for which the “viability” value was 87.1%.

`Cc1ccc(CCC(=O)Nc2ccc([N+](=O)[O-])cc2)o1`: the “viability” value was 106%.

`COc1ccc(/C=N/NC(=O)C(=O)NCc2cccnc2)cc1OC`: the “viability” value is 117%.

On to `Cc1ccc(CCC(=O)Nc2cc(Cl)ccc2Cl)o1`, for which the “viability” value is 95.1%.

On to `Cc1ccc(OCC(=O)N/N=C/c2ccc([N+](=O)[O-])o2)cc1`, for which the “viability” value is 100%.

In the case of `O=[N+]([O-])c1ccc(/C=N/NS(=O)(=O)c2ccc(Cl)cc2)o1`, the “viability” value was 90%.

`Cc1ncsc1CCOC(=O)c1ccc([N+](=O)[O-])cc1`: the “viability” value was 88.5%.

Take `Oc1ccc(Br)cc1-c1ccn[nH]1`: the “viability” value is 94.1%.

Consider `CCCCNC(=O)COC(=O)c1cc(F)c(F)cc1Cl`, for which the “viability” value was 125%.

Turning to `C=Cc1cccc(NC(=O)COc2ccccc2)c1`, the “viability” value was 90.2%.

For `Cc1nn(-c2ccccc2)nc1C(=O)c1c(C)[nH]n(-c2ccccc2)c1=O`, the “viability” value was 84.6%.

Consider `CCC(C)c1ccc(O)c(/C=N/O)c1` (stereo not given), for which the “viability” value was 94.4%.

In the case of `O=[N+]([O-])c1cc2oc3c(c2c(C=NCc2ccccc2)c1O)CCCC3`, the “viability” value was 118%.

Regarding `Nc1ccc(C(=O)N/N=C\C=C\c2ccc([N+](=O)[O-])cc2)cc1`, the “viability” value is 118%.

Consider `O=C(N/N=C/C=C/c1ccco1)c1ccncc1`, for which the “viability” value is 96.7%.

In the case of `O=C(COC(=O)CCC(=O)c1ccc(F)cc1)Nc1ccc(F)cc1F`, the “viability” value was 110%.

Regarding `COc1cccc(OC(=O)c2cc3ccccc3oc2=O)c1`, the “viability” value was 101%.

On to `CCC(=O)N1CCN(c2cc3c(cc2F)c(=O)c(C(=O)O)cn3CC)CC1`, for which the “viability” value was 119%.

In the case of `CC(C)OC(=O)CCCCCN1C(=O)CSC1=S`, the “viability” value is 106%.

Take `O=C(OCC#CCSc1nnc(-c2ccccc2)o1)c1ccco1`: the “viability” value was 91.4%.

As to `COC(=O)CCCCCN1C(=O)/C(=C\c2ccncc2)SC1=S`, the “viability” value was 75.8%.

Turning to `Cc1ccc(C(=O)c2cncc(Br)c2)cc1`, the “viability” value is 86.4%.

Turning to `CCCCN1C(=O)C2(NNc3ccccc3O2)c2ccccc21` (stereo not given), the “viability” value is 77.2%.

As to `COC(=O)COc1ccc2c(=O)c(Oc3ccccc3)c(C)oc2c1`, the “viability” value was 113%.

Regarding `O=C(NCC1CCCCC1)c1ccc([N+](=O)[O-])cc1`, the “viability” value was 112%.

With `NC(N)=N/N=C/c1cc([N+](=O)[O-])ccc1O`, the “viability” value was 119%.

For the molecule `O=C(NNc1ccc([N+](=O)[O-])cc1)C1CC2CCCC(C1)C2=O` (stereo not given), the “viability” value was 124%.

For `O=C(C/C=N\OCc1ccc([N+](=O)[O-])cc1)Nc1ccc(Br)cc1`, the “viability” value is 91.5%.

For `CCCC(=O)Nc1cccc(-c2nc3ccccc3c(=O)o2)c1`, the “viability” value is 110%.

Consider `C#CCOc1coc(COC(=O)c2ccccc2)cc1=O`, for which the “viability” value is 93.3%.

On to `CC1C/C(=N/N2C(=O)CSC2=S)CC(C)(C)C1` (stereo not given), for which the “viability” value was 127%.

`CCCCCCC1CC(C)(C(=O)CNc2nncs2)OC1=O` (stereo not given): the “viability” value was 115%.

Consider `CC1=NN(C(=O)c2csc(C)c2C)C(O)(C(F)(F)F)C1` (stereo not given), for which the “viability” value was 90.6%.

With `Nc1cccn2c(-c3ccc(Cl)cc3)cnc12`, the “viability” value is 89.2%.

With `Cc1ccc(C(=O)Nc2nccs2)cc1`, the “viability” value is 78.5%.

`CCN1CCN(C(=O)CN(Cc2ccccc2)S(C)(=O)=O)CC1`: the “viability” value is 85.7%.

Consider `C/C(=N\NC(=O)c1cc([N+](=O)[O-])cc([N+](=O)[O-])c1)c1ccco1`, for which the “viability” value was 93%.

In the case of `CC(C)c1ccc(C2=C(O)c3ccccc3C(=O)C2=O)cc1`, the “viability” value was 112%.

Consider `N#CC1=C(N)Oc2n[nH]c(-c3cccnc3)c2C1c1ccc([N+](=O)[O-])o1` (stereo not given), for which the “viability” value is 114%.
